Laboratory results reported in PubChem BioAssay (NCI).
About 83,000 compounds went through this panel and 20% of them were active in at least one assay; those are over-represented in the sample as a whole.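 Cells were grown in 96-well plates and exposed to the test compound at a single concentration for 48 hours; results are reported as percent growth, with values below 10 considered active.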 The source made the active and inactive calls.

tested on: HOP-92 NSCLC; assay: NCI-60 one-dose screen, 48 h (100 = growth as untreated, 0 = no growth, -100 = all killed); details: 10 µM unless noted

SMILES | growth
COc1cc(/C=C/C(=O)c2c(C)n([O-])c3ccc(Cl)cc3[n+]2=O)cc(OC)c1OC | 78.6% (inactive)
COc1ccc2ncccc2c1Cc1c(OC)ccc2ncccc12 | 58.1% (inactive)
C=C1CC[C@@H]2[C@](C)(COC(C)=O)[C@H](OC(C)=O)CC[C@@]2(C)[C@@H]1CC(NCc1ccccc1)C1=CCOC1=O (stereo not given in full) | 41.7% (inactive)
CCOC(=O)c1sc(NC(=O)COc2cccc(/C=C3\Cc4ccc(Cl)cc4C3=O)c2)nc1C | 96.7% (inactive)
O=C(Nc1cccc(-n2cc(-c3ccncc3)c(-c3cc(O)cc(Cl)c3)n2)c1)Nc1ccc(Cl)c(Cl)c1 | -30.5% (active)
O=c1ccn(C2CC=C(CO)O2)c(=O)[nH]1 (stereo not given) | 38.1% (inactive)
COC(=O)[C@H](Cc1cn(C)cn1)NC(=O)[C@@H](NC(=O)Nc1cc(C(F)(F)F)cc(C(F)(F)F)c1)C(C)C | -96.6% [100 µM] (active)
O=c1c2ccccc2c2nccn2c2cc(Cl)ccc12 | 28.8% (inactive)
[N-]=[N+]=NCc1ncc(-c2ccc(C(F)(F)F)cc2)c(NC2CCCCCC2)n1 | 64.5% [50 µM] (inactive)
CN(C)CCC(=O)Nc1ccc(-n2cc(-c3cccc(NC(=S)Nc4cccc(-c5cn(-c6ccc(NC(=O)CCN(C)C)cc6)nn5)c4)c3)nn2)cc1 | 101% (inactive)
C/C(=C\CCc1ccoc1)CC/C=C(\C)CCCNc1ccc(F)cc1 | 96.3% (inactive)
COP(=O)(OC)C(c1ccccc1)(c1ccccc1)c1ccccc1 | 62.8% (inactive)
COc1cc(/C=C2\CN(S(=O)(=O)c3ccc(C)cc3)C/C(=C\c3cc(CN4CCOCC4)c(O)c(OC)c3)C2=O)cc(CN2CCOCC2)c1O | -30.3% (active)
CCCCCc1c(C)[nH]c(/C=C2\N=C(c3ccc[nH]3)C=C2Oc2ccccc2)c1C | -41.3% [100 µM] (active)
CCCCCCCSc1ncnc2[nH]ncc12 | -2.1% (active)
COc1cccc(/C=N\NC(=O)c2ccncc2)c1O | 55.1% (inactive)
Cc1cc(=O)oc2cc(OCCn3c(C)nn(-c4ccc(Cl)cc4)c3=O)ccc12 | 47.4% (inactive)
CC1CC=CCC1C1OCC(C)(C)CO1 (stereo not given) | 106% (inactive)
O=C1CSC(c2ccccc2Cl)N1c1nnc(Cn2nnc3ccccc32)o1 (stereo not given) | 56.8% (inactive)
O=C1Nc2ccc(C(=O)O)c(O)c2C1=O | 97.3% (inactive)

SMILES | growth
ICCC(c1ccccc1)(c1ccccc1)c1ccccc1 | 40.6% (inactive)
O=C(Oc1cccc2ccccc12)c1ccccc1C(=O)c1ccccc1 | 54.5% (inactive)
COc1ccc(C(=O)/C=C/c2ccc(C)cc2)cc1OC | 52.5% (inactive)
O=C(Nc1nc2c(C(F)(F)F)cccc2s1)c1cc(Cl)ccc1O | -27.8% (active)
CCOC(=O)C1C(=O)NC(C(=O)OCC)(C(=O)OCC)C1CC (stereo not given) | 98% (inactive)
O=C(CNC(=O)c1cccc2ccccc12)Nc1ccccc1Oc1cccc(O)c1 | 72.9% [5 µM] (inactive)
CC(=O)Nc1c(Cl)cc2c(c1Cl)Cc1cc([N+](=O)[O-])ccc1-2 | 53.3% (inactive)
COc1cc2c(cc1OC)C(CC1(O)CCCCC1)N(S(=O)(=O)c1ccc(C)cc1)CC2 (stereo not given) | -10.6% [100 µM] (active)
NC(=O)NC1(C(=O)O)CCCC1 | 121% (inactive)
COc1ccc(N2CCN(CC(=O)N3CCN(c4nnc(-c5ccc(Cl)cc5)c(-c5ccc(Cl)cc5)n4)CC3)CC2)cc1 | 50.3% (inactive)
Oc1ccc(/C=N/Nc2nc3ccccc3s2)c(O)c1 | 62.8% (inactive)
Nc1ccccc1-c1ccn[nH]1 | 91.4% (inactive)
Nc1ccc2c(c1)Cc1cc(Cl)c(Cl)cc1-2 | 67.8% (inactive)
O=C1C=CC(=O)N1c1ccccc1N1C(=O)C=CC1=O | 82.8% (inactive)
Clc1ccc2c(c1)C(Br)c1cc(Cl)cc(Cl)c1-2 (stereo not given) | 53.5% (inactive)
NS(=O)(=O)c1ccc(-n2ncc3c(NC4CCCCC4)ncnc32)cc1 | 47.4% (inactive)
COc1cccc(CCN2C(=O)CCC3=C2CCC3=O)c1 | 86% (inactive)
O=C(C(=O)c1cc(Br)ccc1O)c1cc(Br)ccc1O | 25.4% (inactive)
O=CN1N=C(c2ccc(Cl)cc2)CC1c1cccc(Nc2ccnc3cc(Cl)ccc23)c1 (stereo not given) | 21.5% (inactive)
CCN(CC)CCNCC(=O)Oc1ccc(/C=C/C(=O)CC(=O)/C=C/c2ccc(OC(=O)CNCCN(CC)CC)c(OC)c2)cc1OC | 39.1% (inactive)

tested on: A549/ATCC NSCLC; assay: as above; details: 10 µM unless noted

SMILES | growth
COc1cc(/C=C/C(=O)c2c(C)n([O-])c3ccc(Cl)cc3[n+]2=O)cc(OC)c1OC | 71.7% (inactive)
COc1ccc2ncccc2c1Cc1c(OC)ccc2ncccc12 | 64.5% (inactive)
C=C1CC[C@@H]2[C@](C)(COC(C)=O)[C@H](OC(C)=O)CC[C@@]2(C)[C@@H]1CC(NCc1ccccc1)C1=CCOC1=O (stereo not given in full) | 49.2% (inactive)
CCOC(=O)c1sc(NC(=O)COc2cccc(/C=C3\Cc4ccc(Cl)cc4C3=O)c2)nc1C | 107% (inactive)
O=C(Nc1cccc(-n2cc(-c3ccncc3)c(-c3cc(O)cc(Cl)c3)n2)c1)Nc1ccc(Cl)c(Cl)c1 | 3.96% (active)
O=c1ccn(C2CC=C(CO)O2)c(=O)[nH]1 (stereo not given) | 106% (inactive)
COC(=O)[C@H](Cc1cn(C)cn1)NC(=O)[C@@H](NC(=O)Nc1cc(C(F)(F)F)cc(C(F)(F)F)c1)C(C)C | -73% [100 µM] (active)
O=c1c2ccccc2c2nccn2c2cc(Cl)ccc12 | 71.7% (inactive)
[N-]=[N+]=NCc1ncc(-c2ccc(C(F)(F)F)cc2)c(NC2CCCCCC2)n1 | 59.4% [50 µM] (inactive)
CN(C)CCC(=O)Nc1ccc(-n2cc(-c3cccc(NC(=S)Nc4cccc(-c5cn(-c6ccc(NC(=O)CCN(C)C)cc6)nn5)c4)c3)nn2)cc1 | 88.6% (inactive)
C/C(=C\CCc1ccoc1)CC/C=C(\C)CCCNc1ccc(F)cc1 | 80.4% (inactive)
COP(=O)(OC)C(c1ccccc1)(c1ccccc1)c1ccccc1 | 74.5% (inactive)
COc1cc(/C=C2\CN(S(=O)(=O)c3ccc(C)cc3)C/C(=C\c3cc(CN4CCOCC4)c(O)c(OC)c3)C2=O)cc(CN2CCOCC2)c1O | 19.4% (inactive)
CCCCCc1c(C)[nH]c(/C=C2\N=C(c3ccc[nH]3)C=C2Oc2ccccc2)c1C | -81.6% [100 µM] (active)
CCCCCCCSc1ncnc2[nH]ncc12 | 101% (inactive)
COc1cccc(/C=N\NC(=O)c2ccncc2)c1O | 73.2% (inactive)
Cc1cc(=O)oc2cc(OCCn3c(C)nn(-c4ccc(Cl)cc4)c3=O)ccc12 | 30.2% (inactive)
CC1CC=CCC1C1OCC(C)(C)CO1 (stereo not given) | 96.7% (inactive)
O=C1CSC(c2ccccc2Cl)N1c1nnc(Cn2nnc3ccccc32)o1 (stereo not given) | 59.9% (inactive)
O=C1Nc2ccc(C(=O)O)c(O)c2C1=O | 96.9% (inactive)

SMILES | growth
ICCC(c1ccccc1)(c1ccccc1)c1ccccc1 | 59.8% (inactive)
O=C(Oc1cccc2ccccc12)c1ccccc1C(=O)c1ccccc1 | 88.3% (inactive)
COc1ccc(C(=O)/C=C/c2ccc(C)cc2)cc1OC | 36.3% (inactive)
O=C(Nc1nc2c(C(F)(F)F)cccc2s1)c1cc(Cl)ccc1O | 3.66% (active)
CCOC(=O)C1C(=O)NC(C(=O)OCC)(C(=O)OCC)C1CC (stereo not given) | 97.2% (inactive)
O=C(CNC(=O)c1cccc2ccccc12)Nc1ccccc1Oc1cccc(O)c1 | 21.8% [5 µM] (inactive)
CC(=O)Nc1c(Cl)cc2c(c1Cl)Cc1cc([N+](=O)[O-])ccc1-2 | 74.5% (inactive)
COc1cc2c(cc1OC)C(CC1(O)CCCCC1)N(S(=O)(=O)c1ccc(C)cc1)CC2 (stereo not given) | 20.9% [100 µM] (inactive)
NC(=O)NC1(C(=O)O)CCCC1 | 101% (inactive)
COc1ccc(N2CCN(CC(=O)N3CCN(c4nnc(-c5ccc(Cl)cc5)c(-c5ccc(Cl)cc5)n4)CC3)CC2)cc1 | -8.6% (active)
Oc1ccc(/C=N/Nc2nc3ccccc3s2)c(O)c1 | 18% (inactive)
Nc1ccccc1-c1ccn[nH]1 | 89.6% (inactive)
Nc1ccc2c(c1)Cc1cc(Cl)c(Cl)cc1-2 | 59.1% (inactive)
O=C1C=CC(=O)N1c1ccccc1N1C(=O)C=CC1=O | 121% (inactive)
Clc1ccc2c(c1)C(Br)c1cc(Cl)cc(Cl)c1-2 (stereo not given) | 98.4% (inactive)
NS(=O)(=O)c1ccc(-n2ncc3c(NC4CCCCC4)ncnc32)cc1 | 83% (inactive)
COc1cccc(CCN2C(=O)CCC3=C2CCC3=O)c1 | 112% (inactive)
O=C(C(=O)c1cc(Br)ccc1O)c1cc(Br)ccc1O | 50.7% (inactive)
O=CN1N=C(c2ccc(Cl)cc2)CC1c1cccc(Nc2ccnc3cc(Cl)ccc23)c1 (stereo not given) | 20.9% (inactive)
CCN(CC)CCNCC(=O)Oc1ccc(/C=C/C(=O)CC(=O)/C=C/c2ccc(OC(=O)CNCCN(CC)CC)c(OC)c2)cc1OC | 38.2% (inactive)
